Inconclusive results are not listed. Where a call stands in place of a potency, no number is given. Activity calls are given as the source filed them. The call rests on the fitted dose curve.
test: p53 small molecule agonists, cell-based qHTS assay with rat liver microsomes (AID 1963578); conditions: HCT-116 p53RE-bla, beta-lactamase ratio, 16 h; series mostly up to 66 µM
Description: U.S. Tox21 Program National Center for Advancing Translational Sciences [NCATS] Division of Preclinical Innovation [DPI] U.S. Environmental Protection Agency [EPA] National Institutes of Environmental Health Sciences [NIEHS] National Toxicology Program [NTP] U.S. Food and Drug Administration [FDA] Tox21 Assay Overview: p53, a tumor suppressor protein, is activated following cellular insult, including DNA damage and other cellular stresses. The activation of p53 regulates cell fate by inducing DNA repair, cell cycle arrest, apoptosis, or cellular senescence. The activation of p53, therefore, is a good indicator of DNA damage and other cellular stresses. […] The activation of the reporter gene under culture conditions can be detected by fluorescence intensity. This cell line was used to screen the Tox21 10K compound library in the condition of presence of rat liver microsomes and to identify agonists that activate the p53 signaling pathway after in vitro metabolic activation (Ooka et al., Archive of Toxicology 96:1975-1987, 2022).
Tox21 Assay Protocol Summary: The p53RE-bla cells were dispensed at 4,000cells/3ul/well in 1536-well black-clear bottom plates. After the assay plates were incubated at 37 C, 5% CO2 incubator for 5 hours, 23 nL of compounds dissolved in DMSO, positive controls or DMSO only was transferred to the assay plate. Following compound addition, 3 uL of rat liver microsomes (Molecular Toxicology, Boone, NC) at final concentration of 0.5 mg/mL and 1uL of Beta-Nicotinamide adenine dinucleotide 2-phosphate (NADPH) at final concentration of 0.5 mg/mL were transferred to the assay plate. The plates were incubated at 37 C for 16 hours. 1 uL of LiveBLAzer detection mixture was added to each well and the plates were incubated at room temperature in the dark for 2 h.

SMILES | Potency | activation
O=C(CCCN1CCN(c2ccccn2)CC1)c1ccc(F)cc1 | inactive | 
Oc1ccc(Nc2ccccc2)cc1 | inactive | 
CC1CCC(C(C)CS)CC1S (stereo not given) | inactive | 
Nc1ccc(C(=O)Oc2ccccc2)c(O)c1 | inactive | 
CC(=O)OC1CCCCC1C(C)(C)C (stereo not given) | inactive | 
C#Cc1ccc(-c2ccccc2F)cc1 | inactive | 
CC(=O)c1ccc2ccc3ccccc3c2c1 | inactive | 
CCC=O | inactive | 
CCCCCCCCCCCCCC=O |  | -2.08% [at 5.99 µM] (inactive)
CCOCC(O)COc1ccc(NC(=O)CC[S+](C)C)cc1 (stereo not given) | inactive | 
O=C1c2ccccc2C(=O)C1c1ccccc1 | inactive | 
CCCCCC#CC(=O)OC | inactive | 
Cc1ccc(S(=O)(=O)NC(=O)NN2CC3CCCC3C2)cc1 (stereo not given) | inactive | 
CN1CCN(CCCN2c3ccccc3Sc3ccc(Cl)cc32)CC1 | inactive | 
Cc1c(F)cc2c(=O)c(C(=O)O)cn3c2c1CCC3C (stereo not given) | inactive | 
C=C(C)CCCC | inactive | 
CCC(CC)(CC(=O)Nc1cccc(/C=C/c2nc(C3CCC3)cs2)c1)C(=O)O | inactive | 
CC(C)(C)c1cccc(O)c1 | inactive | 
COc1ccc(S(=O)(=O)N2c3ccc(Cl)cc3[C@@](O)(c3ccccc3Cl)[C@H]2C(=O)N2CCC[C@@H]2C(N)=O)cc1OC | inactive | 
CNC(=O)c1cnn(-c2nc(N)c3ncn([C@@H]4O[C@H](CO)[C@@H](O)[C@H]4O)c3n2)c1 | inactive | 

SMILES | Potency | activation
Cc1nc2n(c(=O)c1CCN1CCC(c3noc4cc(F)ccc34)CC1)CCC[C@H]2O |  | -1.62% [at 13.6 µM] (inactive)
O=Cc1ccc(F)c(Br)c1 | inactive | 
CC(C)c1ccc(C(=O)N=C(N)N)cc1S(C)(=O)=O | inactive | 
COc1ccc(-c2cc(=O)c3c(O)cc(O[C@@H]4O[C@H](CO[C@@H]5O[C@@H](C)[C@H](O)[C@@H](O)[C@H]5O)[C@@H](O)[C@H](O)[C@H]4O)cc3o2)cc1O | inactive | 
COc1ccc(-n2nc(CCC(=O)N(C)O)cc2-c2ccc(Cl)cc2)cc1 | inactive | 
CN1CCN(C2=Nc3cc(F)ccc3Cc3ccccc32)CC1 | inactive | 
CCOC(=O)c1ccc(OC(=O)CCCCCN=C(N)N)cc1 | inactive | 
CNC(=O)c1c(I)c(NC(=O)CCCCC(=O)Nc2c(I)c(C(=O)O)c(I)c(C(=O)NC)c2I)c(I)c(C(=O)O)c1I | inactive | 
CC(=O)OCC[N+](C)(C)C | inactive | 
Oc1c(I)cc(I)c2cccnc12 | inactive | 
CC1(C)S[C@@H]2[C@H](NC(=O)Cc3ccccc3)C(=O)N2[C@H]1C(=O)O (tested in a mixture with another compound) | inactive | 
Cn1c(N)c(N=O)c(=O)n(C)c1=O | inactive | 
N=c1ccn2c(n1)O[C@H]1[C@H](O)[C@@H](CO)O[C@H]12 | inactive | 
COc1cnc(NS(=O)(=O)c2ccc(N)cc2)nc1 | inactive | 
CCN(CC)CCNC(=O)c1cc(Br)c(N)cc1OC | inactive | 
COC(=O)C(c1ccccc1Cl)N1CCc2sccc2C1 (stereo not given) | inactive | 
O=C(Nc1ccc(Cl)c(Cl)c1)C1CC1 | inactive | 
CO[C@@]1(NC(=O)CSCC#N)C(=O)N2C(C(=O)O)=C(CSc3nnnn3C)CS[C@@H]21 | inactive | 
O=C(O)P(=O)(O)O | inactive | 
CCN(CC)C(=O)N1CCN(C)CC1 | inactive | 
